Reference: PubChem BioAssay (NCI)
This is part of a sample that, as a whole, favours compounds with a hit. Of some 83,000 tested, about 20% had one in any assay.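 Each cell line was grown in a 96-well plate and treated with one concentration of compound for 48 hours. Values below 10 were considered active.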 Activity calls are given as the source filed them.

Legend:
Test in all cases: NCI-60 one-dose screen, 48 h (100 = growth as untreated, 0 = no growth, -100 = all killed)
Settings in all cases: 10 µM
HT29 colon = tested on: HT29 colon
SNB-75 CNS = tested on: SNB-75 CNS
SNB-19 CNS = tested on: SNB-19 CNS
U251 CNS = tested on: U251 CNS
PC-3 prostate = tested on: PC-3 prostate
SK-MEL-5 melanoma = tested on: SK-MEL-5 melanoma
UACC-62 melanoma = tested on: UACC-62 melanoma
LOX IMVI melanoma = tested on: LOX IMVI melanoma
SK-MEL-28 melanoma = tested on: SK-MEL-28 melanoma
SK-MEL-2 melanoma = tested on: SK-MEL-2 melanoma
SN12C renal = tested on: SN12C renal
UO-31 renal = tested on: UO-31 renal
TK-10 renal = tested on: TK-10 renal
ACHN renal = tested on: ACHN renal
CAKI-1 renal = tested on: CAKI-1 renal
A498 renal = tested on: A498 renal
CCRF-CEM leukemia = tested on: CCRF-CEM leukemia
SR leukemia = tested on: SR leukemia
MOLT-4 leukemia = tested on: MOLT-4 leukemia

Measured: growth

O=C1Nc2ccc(Cl)cc2/C1=C\c1c(-c2ccc(Cl)cc2)nc2sc(C3CC3)nn12
inactive: HT29 colon 61.8% | SNB-75 CNS 11.3% | SNB-19 CNS 74.3% | U251 CNS 52.6% | PC-3 prostate 75.6% | SK-MEL-5 melanoma 72% | UACC-62 melanoma 38.4% | LOX IMVI melanoma 26% | SK-MEL-28 melanoma 46% | SK-MEL-2 melanoma 103% | SN12C renal 75.7% | UO-31 renal 63.7% | TK-10 renal 52.9% | ACHN renal 44.4% | CAKI-1 renal 45.7% | A498 renal 14.9% | CCRF-CEM leukemia 93.6% | SR leukemia 44.2%

O=C1/C(=C\c2ccc(F)cc2)CN(C(=O)c2ccccc2F)C/C1=C\c1ccc(F)cc1
inactive: SNB-75 CNS 52.9% | SNB-19 CNS 33.4% | SK-MEL-2 melanoma 30.4% | A498 renal 47.5%
active: HT29 colon -37% | U251 CNS -63% | PC-3 prostate -34.3% | SK-MEL-5 melanoma -58.6% | UACC-62 melanoma -77.6% | LOX IMVI melanoma -80.8% | SK-MEL-28 melanoma -72.5% | SN12C renal -57.1% | UO-31 renal -72.6% | TK-10 renal 9.87% | ACHN renal -33.1% | CAKI-1 renal -35.4% | CCRF-CEM leukemia -16.4% | MOLT-4 leukemia -1.83% | SR leukemia -17.7%

N#Cc1ncc(Br)c(NC2CCCCCC2)n1
inactive: HT29 colon 120% | SNB-75 CNS 83.8% | SNB-19 CNS 91.5% | U251 CNS 92% | PC-3 prostate 92.5% | SK-MEL-5 melanoma 103% | UACC-62 melanoma 95.5% | LOX IMVI melanoma 101% | SK-MEL-28 melanoma 104% | SK-MEL-2 melanoma 104% | SN12C renal 93.5% | UO-31 renal 84.7% | TK-10 renal 134% | ACHN renal 100% | CAKI-1 renal 89.4% | A498 renal 103% | MOLT-4 leukemia 86.8% | SR leukemia 80.9%

O=c1cc(-c2ccccc2)[nH]n1-c1nc2ccccc2[nH]1
inactive: HT29 colon 87.1% | SNB-75 CNS 64.4% | SNB-19 CNS 53.1% | U251 CNS 31.7% | PC-3 prostate 56.6% | SK-MEL-5 melanoma 34.1% | UACC-62 melanoma 36.5% | LOX IMVI melanoma 27.8% | SK-MEL-28 melanoma 74.1% | SK-MEL-2 melanoma 68.5% | SN12C renal 49.5% | UO-31 renal 38.4% | TK-10 renal 63.1% | ACHN renal 37.2% | CAKI-1 renal 45.9% | SR leukemia 39.3%
active: A498 renal 1.96% | MOLT-4 leukemia -18.6%

COc1ccc(-c2nc3sc(-c4ccc(OC)cc4)c(-c4ccc(OC)cc4)n3c2/C=C/c2ccc(C(C)C)cc2)cc1
inactive: HT29 colon 92.5% | SNB-75 CNS 55.9% | SNB-19 CNS 103% | U251 CNS 102% | PC-3 prostate 79.4% | SK-MEL-5 melanoma 99.9% | UACC-62 melanoma 86.9% | LOX IMVI melanoma 98.6% | SK-MEL-28 melanoma 100% | SK-MEL-2 melanoma 84.3% | SN12C renal 99.2% | UO-31 renal 83.6% | TK-10 renal 97.7% | ACHN renal 97.9% | CAKI-1 renal 82.2% | A498 renal 99.1% | CCRF-CEM leukemia 96% | SR leukemia 97.4%

COc1cc(-c2nn3c(/C=C4/C(=O)Nc5ccccc54)c(-c4ccc(C)cc4)nc3s2)cc(OC)c1OC
active: TK-10 renal -18.7%
inactive: HT29 colon 25.7% | SNB-75 CNS 18.3% | SNB-19 CNS 87.8% | U251 CNS 65.2% | PC-3 prostate 85.5% | SK-MEL-5 melanoma 12.2% | UACC-62 melanoma 58.5% | LOX IMVI melanoma 44.1% | SK-MEL-28 melanoma 29.1% | SK-MEL-2 melanoma 65.9% | SN12C renal 73.2% | UO-31 renal 73.1% | ACHN renal 81.1% | CAKI-1 renal 64.6% | A498 renal 98.9% | CCRF-CEM leukemia 67.4% | MOLT-4 leukemia 47.8% | SR leukemia 26.5%

O=C1/C(=C\c2ccc(Br)cc2)CN(C(=O)c2ccccc2F)C/C1=C\c1ccc(Br)cc1
active: HT29 colon -47.4% | U251 CNS -66.6% | PC-3 prostate 3.89% | UACC-62 melanoma -3.15% | LOX IMVI melanoma -85.5% | UO-31 renal -53.6% | CAKI-1 renal 7.2% | CCRF-CEM leukemia -10.4% | MOLT-4 leukemia 4.49% | SR leukemia -27.4%
inactive: SNB-75 CNS 56.5% | SNB-19 CNS 54.3% | SK-MEL-5 melanoma 30.4% | SK-MEL-28 melanoma 15.1% | SK-MEL-2 melanoma 66% | SN12C renal 14.4% | TK-10 renal 55.2% | ACHN renal 32.3% | A498 renal 74.9%

COc1cc(Cl)cc(-c2nn(-c3cccc(NC(=O)c4ccc(Cl)c(Cl)c4)c3)cc2-c2ccncc2)c1
inactive: HT29 colon 56.4% | SNB-75 CNS 50.6% | SNB-19 CNS 71.6% | U251 CNS 64.1% | PC-3 prostate 34% | SK-MEL-5 melanoma 78.5% | UACC-62 melanoma 75.4% | LOX IMVI melanoma 72.8% | SK-MEL-28 melanoma 87.7% | SK-MEL-2 melanoma 78.4% | SN12C renal 69.6% | UO-31 renal 43.5% | TK-10 renal 104% | ACHN renal 63.9% | CAKI-1 renal 63.6% | CCRF-CEM leukemia 59.2% | MOLT-4 leukemia 54.9% | SR leukemia 43.6%
active: A498 renal -0.943%
